Screens deposited in PubChem BioAssay by Broad Institute.
aSyn 5UTR act: Activators via SNCA 5'UTR binding, MLPCN; alpha-synuclein 5'UTR reporter, activators screen; activity score, % (tested at 7.5 µM), hits read low; 300,000 compounds, 7.1% hits; in the data active = activity score below about -60%
Starred values were filed as active, the others as inactive. The list is a sample of the results.

SMILES | aSyn 5UTR act
COc1ccc(C(=O)CN2C(=O)NC3(CCCCCC3)C2=O)cc1 | -90*
CCOC(=O)C1CCCN(C(=O)c2ccc3oc(Cc4ccccc4)nc3c2)C1 (stereo not drawn) | -207*
CC(C)c1ccc(CNc2ncc(Br)cn2)cc1 | -153*
O=C(N/N=C\C=C\c1ccco1)c1cc(-c2ccc3ccccc3c2)n[nH]1 | -146*
CN(C)S(=O)(=O)Oc1ccc(C(=O)Nc2cccc(Cl)c2)cc1 | -244*
O=C(Nc1nc2ccccc2[nH]1)c1ccc(Cl)c([N+](=O)[O-])c1 | -109*
CCCCCCn1c2c(c(=N)c3c1CCC3)CCC2 | 67
CC1Oc2cc3oc4c(O)c(O)ccc4c(=O)c3c(O)c2C1(C)C (stereo not drawn) | -150*
CC(=O)Nc1ccc(Nc2nc(C)c([N+](=O)[O-])c(Nc3ccccc3)n2)cc1 | 58
Cc1ccc(NC(=S)Nc2ccc(Br)cc2)cc1 | -86*
O=C(Cc1ccccc1)N/N=C/c1ccccc1OCc1ccc(Cl)cc1 | -95*
COc1ccc2c(c1)CC/C2=N\OC(=O)c1ccccc1C | -136*
Cc1ccc(C)c(OCC(=O)Nc2cc(C)on2)c1 | -80*
CC(=O)Oc1cc(O)c2c(=O)c(OC(C)=O)c(-c3ccc(OC(C)=O)c(OC(C)=O)c3)oc2c1 | -116*
O=C(Nc1ccc(Cl)cc1)c1ccc2c(=O)n3c(nc2c1)CCCCC3 | -120*
O=C(CCS(=O)(=O)c1cccs1)N1CCCC1 | -124*
Cc1cc(O)c(NC(=O)c2cccc([N+](=O)[O-])c2)cc1C | -79*
COc1ccc(C(=O)Cc2cc3cccc(OC)c3oc2=O)cc1 | -79*
CCCCSc1nnc2c(n1)[nH]c1ccccc12 | -135*
Cc1cc(C)n(-c2ccc(C(=O)Nc3sccc3C(N)=O)cc2)n1 | -139*
Cc1nnc(SCCC(=O)Nc2nc(-c3ccccc3)ns2)s1 | -86*
COCCn1c(C)cc(C(=O)COC(=O)c2ccc3ncsc3c2)c1C | -151*
CCOC(=O)C1(Cc2cccc(OC)c2)CCCN(C(=O)c2cc(CC(C)C)[nH]n2)C1 (stereo not drawn) | -118*
CCn1c(NC(=O)c2cccs2)nc2ccccc21 | -89*
COc1ccccc1NC(=O)c1c[nH]c2ccccc12 | -78*
SMILES | aSyn 5UTR act
O=[N+]([O-])c1cccc(N/N=C/c2cccc(O)c2O)c1 | -110*
Cc1cccc(Nc2nc(N)c([N+](=O)[O-])c(N3CCCC(C)C3)n2)c1 (stereo not drawn) | 59
CC(C)CC(/C(O)=C(\C#N)c1nc2ccccc2[nH]1)N1C(=O)c2ccccc2C1=O (stereo not drawn) | 65
CCOC(=O)C1=C(C)NC2=C(C(=O)c3ccccc32)C1c1ccc([N+](=O)[O-])o1 (stereo not drawn) | -63*
Brc1ccc2nc(-c3c[nH]c4ccccc34)cn2c1 | -164*
O=C(Nc1ccccn1)c1ccc(C(=O)Nc2ccccn2)cc1 | -104*
O=C(Nc1nc(-c2ccccn2)cs1)C1CCCC1 | -97*
Cc1cccc(CSc2nnc(-c3ccco3)o2)c1 | -64*
O=C(NCC1CC1(Cl)Cl)Nc1ccc(Cl)c(Cl)c1 (stereo not drawn) | -156*
Cc1c(-c2nc(-c3ccc(C(F)(F)F)cc3)no2)n(C)oc1=O | -82*
COc1ccccc1NC(=O)C(=O)N/N=C/c1cccs1 | -147*
Cc1nn(C)cc1C(=O)NNC(=S)Nc1ccccc1 | -110*
O=[N+]([O-])c1ccccc1Nc1nc(-c2cccnc2)cs1 | -91*
COc1ccc2c(c1OC)C(=O)N(c1ccccn1)C2 | -122*
CCNC(=S)/N=C(\N)Nc1nc(C)c2cc(C)ccc2n1 | -207*
CC(C)(C)C(=O)N1CCN(c2ccc([N+](=O)[O-])cc2Cl)CC1 | -64*
CC(C)CCn1c(SCc2ccc(Cl)cc2)nc2c1c(=O)[nH]c(=O)n2C | 57
Oc1c(C=C2N=c3ccccc3=N2)sc(=S)n1-c1ccc(F)cc1 | -65*
Nc1c(C(=O)c2ccco2)oc2ccccc12 | -113*
COc1ccccc1N1CCN(S(=O)(=O)CCNC(=O)c2cc(OC)c(OC)c(OC)c2)CC1 | 61
O=C(Cn1c(/C=C/c2ccccc2)nc2ccccc21)Nc1ccc(F)cc1 | -72*
O=C(Nc1nc(-c2cccnc2)cs1)c1cccc([N+](=O)[O-])c1 | -84*
Oc1ccc(Br)cc1-c1ccn[nH]1 | -69*
Cn1c(-c2ccc3ccccc3n2)[n+](C)c2ccccc21 | -65*
Cc1cc(NC(=O)CSc2nc(-c3ccco3)cc(C(F)(F)F)n2)no1 | 69
SMILES | aSyn 5UTR act
Fc1cccc(NC(=S)NCCc2ccccc2)c1 | -71*
COc1ccc(C(=O)N=c2sc3c(C)ccc(OC)c3n2C)cc1OC | -295*
Cc1ccc(C(CC(=O)c2ccco2)SCCO)cc1 (stereo not drawn) | -90*
C/C(=N\NC(=O)c1nn(C)c(C)c1Br)c1ccc(NC(=O)c2ccoc2C)cc1 | -115*
COc1ccc(Cc2nc(-c3ccncc3)no2)cc1 | -79*
CC(=O)Nc1ccc(N2N=C(C)C(N=Nc3ccccc3)C2=O)cc1 (stereo not drawn) | -98*
CCOC(=O)CSC1=C(C#N)C(c2ccc(C)o2)CC(=O)N1 (stereo not drawn) | 78
CSc1ccccc1OCc1cc(C(=O)N(C)Cc2ccncn2)no1 | -81*
COc1ccc(-c2nsc3c(N4CCCCC4)ncnc23)cc1 | 85
CN(C)c1ccc(CC(=O)c2nc3ccccc3s2)cc1 | -125*
N#CCC(=O)N/N=C/c1cn(Cc2ccc(Cl)c(Cl)c2)c2ccccc12 | 61
Cc1ccc(OCCn2c(=O)sc3ccccc32)cc1 | -115*
CCOc1ccc(N2Nc3n[nH]c(N)c3N2)cc1 | -65*
O=C1c2ccccc2C(=O)c2c1ccc1c(=O)n(-c3ccccc3)[nH]c21 | -110*
C/C(=N/NC(=O)c1cccs1)c1ccc(N2CCOCC2)cc1 | -66*
COc1cccc(N2CCN(c3ncnc4c3[nH]c3ccccc34)CC2C)c1 (stereo not drawn) | -73*
Cc1ccc(/C=N/Nc2nc(Cl)c(Cl)cc2Cl)s1 | -141*
COc1ccc(/C(N)=N/OC(=O)C2CCCCC2)cc1OC | -86*
COc1cccc2oc3cc(C#Cc4ccccn4)ccc3c(=O)c12 | -194*
Brc1ccc(/C=N/Nc2ccc3ccccc3n2)cc1 | -187*
CCOc1ccc2[nH]c(C(=O)N/N=C/c3ccc(OC)cc3)cc2c1 | 76
COc1cc(OC)cc(C(=O)NCC(=O)OCc2nc3ccccc3s2)c1 | -184*
Cc1ccc(-c2nc3cccnc3s2)cc1NC(=O)c1ccco1 | -198*
O=C(Nc1ccc2c(c1)OCCO2)c1ccc(Br)cc1 | -78*
O=C(Nc1ccc2nc(-c3ccco3)[nH]c2c1)c1cccs1 | -190*
SMILES | aSyn 5UTR act
O=C(COc1ccccc1)N1CCc2ccccc21 | -167*
Cc1nc(Nc2ccncc2)c2oc3ccccc3c2n1 | -66*
CCOc1ccc(/C=C(/NC(=O)c2ccc(Cl)cc2)C(=O)O)cc1OCC | -86*
C/C(CC(=O)Nc1cc(C)cc(C)c1)=N\NC(=O)c1ccccn1 | -165*
N#CCSc1ccc2nc(-c3ccccc3)cn2n1 | -104*
Brc1cccc(OCCSc2ncccn2)c1 | -69*
Cc1ccc(/C=N/N2CCN(Cc3ccccc3)CC2)s1 | -83*
N#C/C(=C\c1c(N2CCN(c3ccccc3)CC2)nc2ccccn2c1=O)C(N)=O | -71*
COc1ccc(S(=O)(=O)N2CCN(c3ccccn3)CC2)cc1[N+](=O)[O-] | 45
Cc1cccc(-n2ncc3c(N(C)C4CCCCC4)ncnc32)c1 | 66
O=C(C[n+]1cc(-c2ccc(F)cc2)n2c1CCC2)c1cccs1 | -144*
Fc1ccc(NC(=S)N2N=CCC2c2ccccc2)cc1 (stereo not drawn) | -101*
